Holding throughout (type): functional
Assay [1] deals with Solute carrier family 2, facilitated glucose transporter member 1 (Homo sapiens) (UniProt P11166). The experiment in a line: ST_JUDE_LEISH: Cytotoxicity at 2uM final concentration against transgenic Leishmania Mexicana promastigotes LmGLUT1 that are glucose transport deficient and complemented with the human glucose transporter GLUT1. Activity is measured by DNA content using SYBR green in vitro.

In assay [2] the target is Hexose transporter 1 (Plasmodium falciparum) (UniProt O97467). The experiment in a line: ST_JUDE_LEISH: Cytotoxicity at 2uM final concentration against transgenic Leishmania Mexicana promastigotes LmPfHT that are glucose transport deficient and complemented with the Plasmodium falciparum hexose transporter. Activity is measured by DNA content using SYBR green in vitro.

Assay [3] concerns the target Glucose transporter (Leishmania mexicana) (UniProt O61059). The experiment in a line: ST_JUDE_LEISH: Cytotoxicity at 2uM final concentration against transgenic Leishmania Mexicana promastigotes LmGT2 that are glucose transport deficient and complemented with the L. Mexicana glucose transporter 2. Activity is measured by DNA content using SYBR green in vitro.

The text below walks through data of ChEMBL document CHEMBL3433997, “St. Jude Leishmania screening dataset” (2016).

As a reminder, the inhibition is the relative decrease from the control value, in per cent.

Sequence of Solute carrier family 2, facilitated glucose transporter member 1 (Homo sapiens) (P11166 whole entry): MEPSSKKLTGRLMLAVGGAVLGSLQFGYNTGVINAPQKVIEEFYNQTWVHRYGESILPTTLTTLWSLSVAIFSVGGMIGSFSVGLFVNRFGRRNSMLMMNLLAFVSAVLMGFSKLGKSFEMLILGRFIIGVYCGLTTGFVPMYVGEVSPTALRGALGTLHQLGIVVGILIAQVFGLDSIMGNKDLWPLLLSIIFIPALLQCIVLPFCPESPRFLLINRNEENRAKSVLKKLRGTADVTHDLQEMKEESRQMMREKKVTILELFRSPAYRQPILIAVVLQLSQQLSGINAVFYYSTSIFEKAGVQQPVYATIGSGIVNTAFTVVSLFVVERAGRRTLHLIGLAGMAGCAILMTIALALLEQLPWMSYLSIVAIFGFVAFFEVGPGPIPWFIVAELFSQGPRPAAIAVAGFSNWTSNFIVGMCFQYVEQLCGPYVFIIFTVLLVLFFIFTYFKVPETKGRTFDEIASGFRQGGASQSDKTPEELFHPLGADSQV

For `Cc1cc(N(C)C)nc(Nc2ccc(NC(=O)C(C)Oc3ccccc3)cc2)n1` (centres undefined), the results for the inhibition in assay [1], in assay [2] and in assay [3] were 13.2%, 14.5% and 9.35%, respectively.
`CCCc1cc(Cc2cnc(N)nc2N)cc2c1OC(C)(C)C2`: the inhibition in assay [1] worked out at 5.74%; in assay [2], 3.03%; in assay [3] it was 2.58%.
In the case of `Cc1ccccc1Nc1nc(Nc2ccccc2)c2ccccc2n1`, the figures for the inhibition in assay [1], in assay [2] and in assay [3] were 38.8%, 44% and 13%, respectively.
With `Nc1ncc(-c2ccc3[nH]ccc3c2)c2ccc(-c3ccncc3)cc12`, the inhibition in assay [1] amounted to 10%; in assay [2], 10.2%; in assay [3] it was 9.5%.
Take `CCCOc1ccc2ccccc2c1CNCCCCCCNCc1c(OCCC)ccc2ccccc12`: the inhibition is 2.66% in assay [1], 1.04% in assay [2] and -1.19% in assay [3].
Take `COC(=O)Cn1c(C2CCN(CC3CCN(C(=O)/C=C/c4ccc(Cl)c(Cl)c4)CC3)CC2)nc2ccccc21`: the inhibition in assay [1] was 3.09%; in assay [2], 0.62%; in assay [3], 2.04%.
As to `COc1cc(F)c2ncc(Cl)c(CCN3CCC(NCc4ccc5c(c4)NC(=O)CS5)CC3)c2c1`, the inhibition was 15.1% in assay [1], 18.3% in assay [2] and 8.82% in assay [3].
Take `Cc1cccc2nc(-c3ccc(-c4ccc(CNCCN5CCNCC5)cc4)s3)[nH]c12`: the inhibition in assay [1] amounted to 2.77%; in assay [2] it was 3.12%; in assay [3], 3.22%.
Taken in the same sequence, the figures for `COc1ccc(C2(CNCC(O)c3cccc([N+](=O)[O-])c3)CCCCC2)cc1OC` (centres undefined) were 1.34%, 2.95% and 0.33%.
In the case of `Cc1ccccc1-c1nc2c(CN3CCC(O)(c4ccccc4)CC3)c(O)ccc2[nH]1`, the figures for the inhibition in assay [1], in assay [2] and in assay [3] were 11.5%, 8.82% and 8.8%, respectively.
For `CC(C)CCNCc1c(O)ccc2ccccc12`, the figures for the inhibition in assay [1], in assay [2] and in assay [3] were -2.54%, -0.86% and 3.37%, respectively.
Turning to `O=C(CN1CCN(S(=O)(=O)C=Cc2ccccc2)CC1)Nc1cc(C(F)(F)F)ccc1Cl`, the figures for the inhibition in assay [1], in assay [2] and in assay [3] were 9.54%, 7.6% and 8.72%, respectively.
For `COc1ccccc1CC1CCCN(C2CCC(NC(=O)c3cc4ccccc4[nH]3)CC2)C1` (centres undefined), the inhibition in assay [1] is 0.46%; in assay [2], 0.32%; in assay [3] it was -0.6%.
